Measured values from PubChem BioAssay AID743343 (Broad Institute, 2014).
Entries with a potency or affinity are not part of this list. Calls of active or inactive are those of the source. How the calls were made is not given here.

Tested on: Drosophila melanogaster bursicon receptor LGR2 (rickets)
Experiment: blockers of bursicon-stimulated LGR2 cAMP reporter – cell-based, HEK293, CRE-luciferase reporter, cherry pick, set 2, dose response (AID 743343)
Conditions: bursicon-induced cAMP antagonist; series mostly up to 35 µM

outcome, inactive:
Cn1c(=O)c2cc(NC(=O)NCc3ccccc3)ccc2n1C/C=C/c1ccccc1
CCc1nnc2cccc(Cl)n12
COc1ccc(N(CC(=O)NCc2cccs2)S(=O)(=O)c2ccc(C(C)=O)cc2)cc1
COc1cccc(-c2ccc(C3[C@@H]4CN(C(=O)C5CC5)C[C@H]3N4)cc2)c1 (stereo partly drawn)
COc1ccc2[nH]c3c(c2c1)CCN1C(=O)N([C@@H](C)C(=O)NCc2ccc(C)cc2)C(=O)[C@]31C
O=C(NCc1ccc(F)cc1)c1cc(C2CCCCN2S(=O)(=O)c2cccs2)on1 (stereo not drawn)
CCCCC(=O)N(C)c1c(C)nc2ccc(C(=O)N3CCCCC3)cn12
O=S(=O)(Nc1ccc(O)c2ccccc12)c1ccc(OC(F)(F)F)cc1
COc1ccc(-c2noc(CCC(=O)N3CCN(c4ccc(Cl)cc4)CC3)n2)cc1
CC(C)N(C(=O)Nc1ccc2nsnc2c1)C(C)C
O=C(C[C@H]1CC[C@H](NS(=O)(=O)c2cccc(F)c2)[C@@H](CO)O1)N1CCCCC1
C[C@H]1CN([C@@H](C)CO)C(=O)Cc2cc(NC(=O)Nc3ccc(F)cc3)ccc2O[C@H]1CN(C)CC1CCCCC1
COc1ccc(NC(=O)Nc2ccc3c(c2)CC(=O)N([C@@H](C)CO)C[C@@H](C)[C@H](CN(C)Cc2ccncc2)O3)cc1
CCC(=O)N(C)C[C@H]1Oc2cc(C#CCC(C)C)ccc2S(=O)(=O)N([C@H](C)CO)C[C@@H]1C
CC1(c2ccccc2Cl)NC(=O)N(CC(=O)N2CCc3ccccc32)C1=O (stereo not drawn)
Cc1cccc(Cn2ncc(Cl)c(Cl)c2=O)c1
Cc1ccc2nc(-c3ccc(NC(=O)c4cccnc4)cc3)oc2c1
O=C(CSc1ncnc2[nH]ncc12)Nc1nc(-c2ccc(F)c(F)c2)cs1
O=[N+]([O-])c1cc(S(=O)(=O)N2CCCCCC2)ccc1Cl
COc1ccc(S(=O)(=O)N2CCOCC2)cc1NC(=O)COc1ccc(C)cc1
CC(=O)c1c(C)[nH]c(C(=O)CN2C(=O)NC(C)(c3ccc(C)cc3)C2=O)c1C (stereo not drawn)
CC(C)CCNC(=O)C(c1ccc(O)cc1)N(Cc1cccs1)C(=O)C1COc2ccccc2O1 (stereo not drawn)
O=C(C[C@H]1C=C[C@@H](NC(=O)C2CCC2)[C@H](CO)O1)NCCCN1CCOCC1
Cc1ccnc(N2C(=O)c3ccccc3C2Nc2ccc3c(c2)OCCO3)c1 (stereo not drawn)
O=C(O)CSc1cc(NS(=O)(=O)c2cccc([N+](=O)[O-])c2)c2ccccc2c1O
COc1ccccc1CN(C)C[C@@H]1OCc2cnnn2CCCC(=O)N([C@H](C)CO)C[C@H]1C
Cc1cc(Cl)ccc1OCCCC(=O)Nc1cc(S(=O)(=O)N2CCOCC2)ccc1N1CCOCC1
Cc1ccc(-n2cc(CN(C)Cc3nccn3C)c(-c3cccc(C)c3)n2)cc1
c1ccc(COc2cccc(-c3cc4nc(NCCCn5ccnc5)ccn4n3)c2)cc1
COc1ccc2c3c([nH]c2c1)[C@H](CO)N(C(C)=O)CC31CCN(C(=O)CN2CCOCC2)CC1
Cc1noc2ncnc(Sc3ccc(Br)cc3)c12
O=C(c1ccc2c(c1)OCCO2)C1CCN(S(=O)(=O)c2ccc(F)cc2)CC1
Cc1ccc(S(=O)(=O)N2CCCc3nc(-c4ccc(F)cc4)ccc32)cc1
CCc1nnc(NC(=O)CSc2nnc3ncccn23)s1
COCC#Cc1ccc2c(c1)O[C@H](CN(C)S(=O)(=O)c1cccc(F)c1)[C@@H](C)CN([C@H](C)CO)S2(=O)=O
Cc1ccc(NC(=O)c2ncn(CC(=O)NCc3ccc4[nH]ccc4c3)n2)cc1C
CC(C)(C)c1nc2ccc(Cl)cn2c1CC1CCCCC1
O=C(Cc1ccncc1)NCC[C@H]1CC[C@H](NC(=O)C2CCCC2)[C@H](CO)O1
